Records with an inconclusive call do not appear. The source made the active and inactive calls. Unless noted, the call rests on the fitted dose curve; in most records, active means well fitted curve in the direction sought with a large enough effect; inconclusive means small, poorly fitted or top-dose-only effect, or another doubt; inactive means no such curve, though single readings can be large; an effect the other way counts as inactive or inconclusive.

The source of these data is PubChem BioAssay (NCATS).

A short description of assay [1]: Cell Viability - LYMP1-002 - Assay at 16 hr (AID 948). Further: potency means the concentration at half of the fitted maximal effect. The method, boiled down:
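Acute cytotoxicity is scored as a concentration-dependent fall in intracellular ATP in a human lymphoblastoid line (LYMP1-002) after 16 hr compound exposure at 37 C, measured by luciferase luminescence.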

Assay [2] deals with Pyruvate kinase PKM (Homo sapiens) (UniProt P14618). The assay is described as follows: qHTS Assay for Activators of Human Muscle Pyruvate Kinase (AID 954; active means well fitted curve in the direction sought with a large enough effect, not every such curve was filed as active). The method, boiled down: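 Screening used highly purified human pyruvate kinase M2 under submaximal activity, with PEP at its Km and ADP below Km. After an hour at room temperature, ATP was read by luciferase luminescence.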
Pyruvate kinase PKM (Homo sapiens), sequence (P14618 whole entry, looked up): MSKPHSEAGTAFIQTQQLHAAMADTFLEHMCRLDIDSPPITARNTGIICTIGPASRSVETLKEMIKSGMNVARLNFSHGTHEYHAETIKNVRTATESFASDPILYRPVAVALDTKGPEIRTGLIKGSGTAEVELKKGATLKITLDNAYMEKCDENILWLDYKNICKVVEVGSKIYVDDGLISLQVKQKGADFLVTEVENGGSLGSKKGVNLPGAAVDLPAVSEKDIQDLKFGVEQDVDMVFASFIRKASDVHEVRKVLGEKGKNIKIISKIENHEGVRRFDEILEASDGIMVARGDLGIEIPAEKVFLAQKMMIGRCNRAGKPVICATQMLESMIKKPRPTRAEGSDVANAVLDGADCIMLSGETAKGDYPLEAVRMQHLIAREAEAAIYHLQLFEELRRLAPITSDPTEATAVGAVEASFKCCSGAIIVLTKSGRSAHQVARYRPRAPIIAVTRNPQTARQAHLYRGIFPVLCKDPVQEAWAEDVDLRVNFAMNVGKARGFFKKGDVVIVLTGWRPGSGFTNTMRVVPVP
Background: Quantitative high-throughput screening tests each substance at several concentrations.

Assay [3] can be described thus: MultiTox-Fluor Cytotoxicity Assay - LYMP1-002 - Live Cells (AID 955).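 Further: cells exposed to compound for 16 hours.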 Further: potency means the concentration at half of the fitted maximal effect. The method, boiled down: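 Cells were seeded at 2500 per well and incubated 5 hr. Compounds were then added for 16 hr at 37 C, followed by MultiTox-Fluor reagent for 60 min at room temperature and fluorescence reading of viable-cell protease signal.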
The target of assay [4] is Alpha-galactosidase (Coffea arabica) (UniProt Q42656). The assay is described as follows: Counterscreen for Glucocerebrosidase Inhibitors: qHTS Assay for Coffee Bean alpha-Galactosidase at pH 4.5 (AID 957). Further: series mostly up to about 77 µM. The method in brief: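 Enzyme is added first (2 nM final), then compounds titrated from 0.7 nM to 77 uM, then 80 uM 4-methylumbelliferyl alpha-D-galactopyranoside; after 20 min at room temperature a pH 10 NaOH/glycine stop precedes fluorescence reading at 365/440 nm.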
Alpha-galactosidase (Coffea arabica), sequence (Q42656 whole entry, looked up): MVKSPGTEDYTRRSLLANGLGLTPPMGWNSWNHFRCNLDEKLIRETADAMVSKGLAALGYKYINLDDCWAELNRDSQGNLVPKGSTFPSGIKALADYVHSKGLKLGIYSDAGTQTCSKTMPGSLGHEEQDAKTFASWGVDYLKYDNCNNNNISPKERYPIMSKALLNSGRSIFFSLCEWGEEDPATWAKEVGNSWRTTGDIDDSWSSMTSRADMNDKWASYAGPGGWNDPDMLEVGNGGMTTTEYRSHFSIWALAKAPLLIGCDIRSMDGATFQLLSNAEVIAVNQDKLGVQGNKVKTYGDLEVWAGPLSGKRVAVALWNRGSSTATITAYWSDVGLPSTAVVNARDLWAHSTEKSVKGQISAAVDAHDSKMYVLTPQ
A general note: A counterscreen serves to expose hits that act by an unwanted route or on another target.

Assay [5] can be described thus: MultiTox-Fluor Cytotoxicity Assay - LYMP1-002 - Dead Cells (AID 960).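 Further: cells exposed to compound for 16 h at 37 °C; nearly all actives have a fitted effect of over 60% in size.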 The method, boiled down: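 Cells were plated, rested 5 hr, then treated with compound dilution series for 16 hr at 37 C. After adding substrate reagent and 60 min at room temperature, dead-cell protease fluorescence gave concentration-response curves fitted by the Hill equation.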
A short description of assay [6]: MultiTox-Fluor Cytotoxicity Assay - LYMP1-003 - Dead Cells (AID 961).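 Further: cells exposed to compound for 16 h at 37 °C; nearly all actives have a fitted effect of over 70% in size.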 Further: potency means the concentration at half of the fitted maximal effect. The method, boiled down: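 Acute toxicity is scored as increased dead-cell protease activity in human lymphoblastoid LYMP1-003 cells after 16 h compound exposure in complete culture medium. Activity is normalized to DMSO basal and 15 uM tetraoctylammonium bromide as full response.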
Assay [7] can be described thus: MultiTox-Fluor Cytotoxicity Assay - LYMP1-003 - Live Cells (AID 962).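 Further: cells exposed to compound for 16 hours at 37 °C.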 Further: potency means the concentration at half of the fitted maximal effect. The method, boiled down: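 Acute cytotoxicity is scored as a drop in live-cell protease activity in human lymphoblastoid LYMP1-003 cells after 16 hr compound exposure at 37 C. AC50 values come from Hill-equation modelling of concentration-response data.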
Assay [8] can be described thus: Cell Viability - LYMP1-003 - Assay at 24 hr (AID 963). Further: potency means the concentration at half of the fitted maximal effect. The method in brief: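 Cytotoxicity is scored as a concentration-dependent fall in ATP-linked luciferase signal in human lymphoblastoid LYMP1-003 cells treated 24 hr at 37 C in complete culture medium.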
A short description of assay [9]: Cell Viability - LYMP1-003 - Assay at 40 hr (AID 964). Further: nearly all actives have a fitted effect of over 60% in size. Further: potency means the concentration at half of the fitted maximal effect. The method, boiled down:
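Luminescent ATP signal (CellTiter-Glo) served as the viability read-out after 40 hr compound treatment of human lymphoblastoid LYMP1-003 cells at 37 C. Decreases in ATP were fitted with the Hill equation to give AC50.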

Assay [10] can be described thus: Cell Viability - LYMP2-003 (AID 965).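 Further: cells exposed to compounds for 24 h before reading; nearly all actives have a fitted effect of over 50% in size.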 Further: potency means the concentration at half of the fitted maximal effect. The method in brief:
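Acute cytotoxicity is scored as a concentration-dependent drop in intracellular ATP, measured by luciferase luminescence in human lymphoblastoid cells treated for 24 hours at 37 C. AC50 values derive from Hill-equation modelling.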

Assay [11] in a line: Cell Viability - LYMP2-004 (AID 966). Further: nearly all actives have a fitted effect of over 65% in size. Further: potency means the concentration at half of the fitted maximal effect. The method in brief:
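qHTS cytotoxicity: human lymphoblastoid line, 24 hr compound treatment, 37 C, complete medium. Viability read as cellular ATP via luciferase luminescence; tetraoctylammonium bromide served as positive control.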

Assay [12] is described as follows: Cell Viability - LYMP2-005 (AID 967). Further: series mostly up to about 92 µM. The method, boiled down: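 qHTS viability screen in LYMP2-005 cells: 24 h at 37 C with compound, ATP luminescence via CellTiter-Glo, AC50 from Hill curves.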
Assay [13] in a line: Cell Viability - LYMP2-009 (AID 968). Further: nearly all actives have a fitted effect of over 55% in size. Further: potency means the concentration at half of the fitted maximal effect.
Assay [14] is described as follows: Cell Viability - LYMP2-011 (AID 969). Further: nearly all actives have a fitted effect of over 60% in size. Further: potency means the concentration at half of the fitted maximal effect. The method in brief:
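In this qHTS cytotoxicity format, compounds are tested across concentrations on human lymphoblastoid cells in complete medium for 24 hours at 37 C. Viability is taken as cellular ATP measured by luciferase luminescence.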

Assay [15] in a line: Cell Viability - LYMP2-013 (AID 970). Further: nearly all actives have a fitted effect of over 55% in size. Further: potency means the concentration at half of the fitted maximal effect. The method, boiled down: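 Cytotoxicity is scored as a concentration-dependent drop in intracellular ATP in human lymphoblastoid cells after 24 hr compound exposure at 37 C. ATP is quantified by luciferase luminescence, and AC50 values come from Hill-equation modeling.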
Assay [16] can be described thus: Cell Viability - LYMP2-015 (AID 971). Further: nearly all actives have a fitted effect of over 55% in size. Further: potency means the concentration at half of the fitted maximal effect. The method, boiled down: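 Cells are seeded at 2500 per well and incubated 5 hr at 37 C. Compounds are added across a concentration series for 24 hr at 37 C. CellTiter-Glo is added, and luminescence is read after 30 min at room temperature.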
Assay [17] in a line: Cell Viability - LYMP2-017 (AID 972). Further: nearly all actives have a fitted effect of over 55% in size. Further: potency means the concentration at half of the fitted maximal effect. The method in brief:
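Cytotoxicity is scored as a concentration-dependent drop in cellular ATP in a human lymphoblastoid line after 24 hr treatment at 37 C. Values are AC50s from Hill-equation modelling.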

Assay [18] can be described thus: Cell Viability - LYMP2-021 (AID 974). Further: potency means the concentration at half of the fitted maximal effect. The method, boiled down: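 Loss of cellular ATP, measured with a luciferase-based CellTiter-Glo readout, serves as the toxicity signal in human lymphoblastoid cells treated for 24 hours at 37 C. Potency is reported as AC50 from a standard Hill model.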

Consider `NNC(N)=O`, for which the Potency result in [1], in assay [3], in [5], in assay [6], in assay [7] and in assay [8] was “inactive” each time. Further, the Potency result in [9], in [10], in assay [11], in assay [12], in [13] and in assay [14] was “inactive” in each case. Also, the Potency entry in assay [15], in [16], in assay [17] and in [18] was “inactive” each time. Moreover, the call in assay [2] and in [4] was inactive.
Turning to `O=[N+]([O-])c1ccc(F)c([N+](=O)[O-])c1`, the Potency entry in [1], in [3], in assay [5], in [6], in [7] and in [8] was “inactive” each time. Besides, the Potency entry in assay [9], in [10], in assay [11], in assay [12] and in assay [13] was “inactive” in each case.
In the case of `CCOC(=O)c1ccccc1C(=O)OCC`, the Potency result in assay [1], in [3], in assay [5], in [6], in assay [7] and in assay [8] was “inactive” in each case. Besides, the Potency entry in [9], in [10], in [11], in [12], in assay [13] and in assay [14] was “inactive” in each case. The Potency result in assay [15], in [16], in assay [17] and in assay [18] was “inactive” throughout.
As to `O=[N+]([O-])c1ccccc1`, the Potency entry in assay [1], in assay [3], in [5], in assay [6], in assay [7] and in assay [8] was “inactive” throughout. For the same compound, the Potency entry in assay [9], in assay [10], in assay [11], in assay [12], in assay [13] and in assay [14] was “inactive” each time. Moreover, the Potency entry in assay [15], in assay [16], in assay [17] and in assay [18] was “inactive” in each case.
Regarding `O=C/C=C/c1ccccc1`, the Potency result in assay [1], in [3], in [5], in [6], in assay [7] and in assay [8] was “inactive” throughout. In addition, the Potency entry in [9], in assay [10], in assay [11], in assay [12], in assay [13] and in [14] was “inactive” in each case. Further, the Potency result in assay [15], in [16], in assay [17] and in assay [18] was “inactive” in each case.
Turning to `CC(C)Nc1ccc(Nc2ccccc2)cc1`, the Potency in assay [1] is 39.8 µM (active); in assay [3], 25.1 µM (active); in assay [6] it was 25.1 µM (active); in [7], 50.1 µM (active); in assay [8], 50.1 µM (active); in assay [9] it was 31.6 µM (active). Moreover, the Potency in assay [10] is 39.8 µM (active); in [11], 39.8 µM (active); in [13], 31.6 µM (active); in assay [14], 31.6 µM (active); in [15], 31.6 µM (active); in assay [16], 25.1 µM (active). For the same compound, the Potency in [17] and in assay [18] was 25.1 µM (active) throughout.
With `CCCCCCCCOC(=O)c1ccccc1C(=O)OCCCCCCCC`, the Potency entry in assay [1], in assay [3], in assay [5], in [6], in [7] and in assay [8] was “inactive” throughout. Further, the Potency result in assay [9], in assay [10], in [11], in assay [12], in assay [13] and in assay [14] was “inactive” throughout. Further, the Potency entry in [15], in [16], in assay [17] and in assay [18] was “inactive” each time.
On to `C=CCN=C=S`, for which the Potency entry in assay [1], in assay [3], in assay [5], in assay [6], in [7] and in assay [8] was “inactive” throughout. For the same compound, the Potency result in assay [9], in [10], in assay [11], in [12], in assay [13] and in assay [14] was “inactive” in each case. The Potency entry in [15], in assay [16], in assay [17] and in assay [18] was “inactive” throughout.
For `CC(C)CCON=O`, the Potency entry in assay [1], in [3], in assay [5], in assay [6], in assay [7] and in assay [8] was “inactive” throughout. In addition, the Potency result in assay [9], in assay [10], in assay [11], in [12], in assay [13] and in assay [14] was “inactive” each time. In addition, the Potency result in assay [15], in assay [16], in assay [17] and in assay [18] was “inactive” throughout.
